The panel holds about 79,000 compounds, 15% with a hit somewhere; the sample as a whole holds those more often. Rule as the data show it: active = growth inhibition above about 70%; inactive = the rest. Where a SMILES comes first, the peptide text is derived from it. The star is where a group is joined. Cbz = O=C(OCc1ccccc1)*
Assays:
[1] = NCI Yeast Anticancer Drug Screen. Data for the rad50 strain (AID 155);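 also: 0% = growth of vehicle-only cultures of the same strain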; details: S. cerevisiae rad50 strain growth inhibition; at 50.0 µM; active compounds read high
Outline: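 DNA repair mutant yeast, compound exposure, growth read-out; inhibition is taken relative to vehicle.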

[2] = NCI Yeast Anticancer Drug Screen. Data for the mec2-1 strain (AID 157); details: S. cerevisiae mec2-1 strain, at 50.0 µM, active compounds read high
Outline: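 Using mec2-1 yeast: add compound, measure growth, express inhibition versus vehicle-treated cultures.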

[3] = NCI Yeast Anticancer Drug Screen. Data for the sgs1 mgt1 strain (AID 161);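 also: 0% = growth of cultures given vehicle only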; details: S. cerevisiae sgs1 mgt1 strain, at 50.0 µM, active compounds read high
Outline: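 Yeast cells carrying a defined DNA-repair defect were exposed to test compounds. Growth inhibition was measured relative to vehicle-treated controls.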

[4] = NCI Yeast Anticancer Drug Screen. Data for the cln2 rad14 strain (AID 165);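 also: 0% = growth equal to vehicle treated cultures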; details: S. cerevisiae cln2 rad14 strain, at 50.0 µM, active compounds read high
Outline: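 Yeast strain cln2 rad14, bearing defects in cell cycle control and DNA repair, serves as the test system; values reflect growth inhibition compared with vehicle.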

[5] = NCI Yeast Anticancer Drug Screen. Data for the bub3 strain (AID 167); details: S. cerevisiae bub3 mutant strain, at 50.0 µM, active compounds read high
Outline: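 In this screen, a yeast mutant lacking normal mitotic checkpoint function is challenged with compound. Relative growth versus vehicle gives the inhibition value.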

[6] = NCI Yeast Anticancer Drug Screen. Data for the mlh1 rad18 strain (AID 175); details: S. cerevisiae mlh1 rad18 strain growth inhibition; at 50.0 µM; active compounds read high
Outline: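 Steps: expose repair-defective yeast to compound; measure growth; express inhibition against vehicle-treated controls.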

Measured: growth inhibition

COc1ccc2nc3cc(Cl)ccc3c(NCCC3CCCN4CCCCC34)c2c1 (stereo not given)
inactive: [1] 33% | [2] 26.4% | [3] 14.6% | [4] 21.6% | [5] 12.4% | [6] 33%

CC(NC(=O)C(NC(=O)OCc1ccccc1)C(C)C)C(=O)NCC(=O)O (stereo not drawn) (Cbz-Val-Ala-Gly-OH; configuration not given here)
inactive: [1] -0.05% | [2] -23.2% | [3] -9.9% | [4] 19.8% | [5] 7.1% | [6] -4.45%

Oc1c(Cl)cc(Cl)cc1CN(Cc1cc(Cl)cc(Cl)c1O)c1ccccc1
inactive: [1] 15.8% | [2] 16.9% | [3] 40.8% | [4] 52.1% | [5] 27.1% | [6] 12.7%

C/C(=N\NS(=O)(=O)c1ccc([N+](=O)[O-])cc1)c1ccc[n+]([O-])n1
inactive: [1] -19.2% | [2] -18.6% | [3] -13.6% | [4] -2.75% | [5] 2.15% | [6] -34%

COC(=O)C1C(O)C(C)C(OC(C)=O)C(C)/C=C\C=C(C)C(=O)Nc2c(C)c(OC(C)=O)c3c(c2O)C(=O)C(C)=C2OCOC(=C23)C(C)=CC(C)(O)C(O)C(C)C1O (stereo not given)
inactive: [1] 3.25% | [2] -18.8% | [3] 15.7% | [4] 3.35% | [5] 26.8% | [6] 20.9%

CC(=O)OC1C(COC(=O)c2ccccc2)OC(Nc2ncc(-c3ccc(Br)cc3)s2)C(OC(=O)c2ccccc2)C1OC(=O)c1ccccc1 (stereo not given)
inactive: [1] 1.05% | [2] 15.4% | [3] -5.9% | [4] 31.9% | [5] -3.55% | [6] -39.9%

Clc1ccc2c(NCCCCN=Cc3ccccc3)ccnc2c1
inactive: [1] -9.55% | [2] -27.2% | [3] -14% | [4] -10.4% | [5] 15.3% | [6] -12.7%

NC(=S)N1CC=CCC1
inactive: [1] -8.65% | [2] 0.9% | [3] -3.4% | [4] 7.95% | [5] 3.9% | [6] -6.8%

COc1ccccc1OCC(COC(=O)Nc1ccccc1)OC(=O)Nc1ccccc1 (stereo not given)
inactive: [1] -44.2% | [2] -27.2% | [3] -30.4% | [4] -0.6% | [5] -17.6% | [6] -17.8%

COc1ccc(C2Nc3cc(Cl)ccc3NC3=C2C(=O)CC(C)(C)C3)cc1 (stereo not given)
inactive: [1] 52.5% | [2] 30.9% | [3] 41.2% | [4] 28.6% | [5] 40.3% | [6] 54.3%

O=C1OC2(C(F)(F)F)Oc3ccccc3CN2C12CCCCC2 (stereo not given)
inactive: [1] 17.6% | [2] 35% | [3] 11.4% | [4] 25.1% | [5] 42.5% | [6] 13.2%

Cc1ccccc1-c1c2ccccc2cc2c1ccc1ccccc12
inactive: [1] 12% | [2] -21.7% | [3] -5.05% | [4] -20.9% | [5] 9.35% | [6] 0.35%

N=c1nccnn1O
inactive: [1] 6.45% | [2] 13.2% | [3] -8.2% | [4] 10.4% | [5] -6.5% | [6] 3.95%

COc1cc2c(cc1OC)C1CC(CC(N)=O)(C(N)=O)CCN1CC2 (stereo not given)
inactive: [1] 2.35% | [2] 16.6% | [3] 14.6% | [4] -49.5% | [5] 1.5% | [6] 17.5%

CC(O)(/C=C/c1ccccc1)P(=O)(O)c1ccccc1 (stereo not given)
inactive: [1] -40% | [2] -13.2% | [3] -29.1% | [4] -13% | [5] -13.3% | [6] 9.4%

Cc1c(Br)c(C)[n+]([O-])n1O
inactive: [1] 4% | [2] 8.75% | [3] 5.05% | [4] -17% | [5] 26.4% | [6] 0.2%

O=C(CC(=O)c1cccc([N+](=O)[O-])c1)C(=O)Nc1ccccc1
inactive: [1] -30.5% | [2] -28.8% | [3] 14.7% | [4] 11.1% | [5] -8.05% | [6] -5.55%

CC(=O)NC(Cc1ccccc1)c1ccccc1 (stereo not given)
inactive: [1] 17.1% | [2] -8.2% | [3] 11.1% | [4] 12.8% | [5] 21.6% | [6] 10.8%

O=C1OC[C@H]2[C@@H]1[C@H]1O[C@@H]2C2=C(CCC2)C1=O
inactive: [1] -27.4% | [2] -38.8% | [3] -43.5% | [4] -19.7% | [5] -30.9% | [6] -51.3%

O=C1c2ccccc2C(=O)N1CC(F)(F)F
inactive: [1] -11.9% | [2] -4.75% | [3] -9.5% | [4] 8.25% | [5] 5.6% | [6] -12.3%
